Source: PubChem BioAssay (NCI)
Several values for one entry are separate records, joined by “and”; a condition that tells them apart may be missing. Identical values can stand only once. About 83,000 compounds went through this panel and 20% of them were active in at least one assay; those are over-represented in the sample as a whole.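 96-well plates, one dose, 48 hours. Percent growth reported; active if below 10.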 Activity calls are given as the source filed them.

Key:
Experiment in all cases: NCI-60 one-dose screen, 48 h (100 = growth as untreated, 0 = no growth, -100 = all killed)
Conditions in all cases: 10 µM unless noted
HCT-15 colon = tested on: HCT-15 colon
HT29 colon = tested on: HT29 colon
SNB-75 CNS = tested on: SNB-75 CNS
SNB-19 CNS = tested on: SNB-19 CNS
U251 CNS = tested on: U251 CNS
PC-3 prostate = tested on: PC-3 prostate
SK-MEL-5 melanoma = tested on: SK-MEL-5 melanoma
UACC-62 melanoma = tested on: UACC-62 melanoma
LOX IMVI melanoma = tested on: LOX IMVI melanoma
SK-MEL-28 melanoma = tested on: SK-MEL-28 melanoma

Measured: growth

O=c1[nH]c(=O)n(C2OC(CO)C(O)C2O)cc1I (stereo not given)
inactive: HCT-15 colon 114% and 107% | HT29 colon 96.9% | SNB-75 CNS 91.6% and 87.6% | SNB-19 CNS 108% and 107% | U251 CNS 99.1% and 111% | PC-3 prostate 87.4% and 91.9% | SK-MEL-5 melanoma 101% and 113% | UACC-62 melanoma 102% and 103% | LOX IMVI melanoma 98.9% and 92.4% | SK-MEL-28 melanoma 106% and 110%

CCC(C)(O)CCC(C)(O)CC (stereo not given)
inactive: HCT-15 colon 112% | HT29 colon 113% | SNB-75 CNS 108% | SNB-19 CNS 105% | U251 CNS 104% | PC-3 prostate 98.6% | SK-MEL-5 melanoma 104% | UACC-62 melanoma 108% | LOX IMVI melanoma 98.1% | SK-MEL-28 melanoma 124%

Nc1ccc(O)c(C(=O)O)c1
inactive: HCT-15 colon 97.3% and 107% and 99.2% | HT29 colon 111% and 113% and 115% | SNB-75 CNS 74.4% and 97.2% and 94.7% | SNB-19 CNS 91.9% and 104% and 117% | U251 CNS 74.5% and 101% | PC-3 prostate 89.6% and 105% | SK-MEL-5 melanoma 93.4% and 94.1% and 108% | UACC-62 melanoma 91.3% and 102% and 84.2% | LOX IMVI melanoma 84% and 99.5% | SK-MEL-28 melanoma 94.7% and 116% and 115%

CC1=CC(=O)c2cccc(NC3=NCCO3)c21
inactive: HCT-15 colon 102% | HT29 colon 101% | SNB-75 CNS 84.6% | SNB-19 CNS 104% | U251 CNS 99.5% | PC-3 prostate 89.1% | SK-MEL-5 melanoma 98.2% | UACC-62 melanoma 87.8% | LOX IMVI melanoma 98.4% | SK-MEL-28 melanoma 108%

OCCSc1ccc(Cl)cc1
inactive: HCT-15 colon 104% and 102% | HT29 colon 104% and 88.1% | SNB-75 CNS 96.7% and 83% | SNB-19 CNS 118% and 94.6% | U251 CNS 102% and 96.6% | PC-3 prostate 101% and 81.5% | SK-MEL-5 melanoma 108% and 98.3% | UACC-62 melanoma 110% and 98.1% | LOX IMVI melanoma 98.4% and 101% | SK-MEL-28 melanoma 121% and 93.3%

CC(=O)Oc1ccc(C2(c3ccc(OC(C)=O)cc3)C(=O)Nc3ccccc32)cc1
inactive: HCT-15 colon 67.3% and 73% | HT29 colon 112% and 131% | SNB-75 CNS 85.3% and 158% | SNB-19 CNS 108% and 101% | U251 CNS 108% and 102% | PC-3 prostate 65.3% and 52.3% | SK-MEL-5 melanoma 96.8% and 95% | UACC-62 melanoma 84.2% and 87.3% | LOX IMVI melanoma 53.9% and 46.7% | SK-MEL-28 melanoma 99.6% and 108%

CN(C)C(=S)N(C)C
inactive: HCT-15 colon 102% | HT29 colon 95.6% | SNB-75 CNS 86.3% | SNB-19 CNS 110% | U251 CNS 105% | PC-3 prostate 92.9% | SK-MEL-5 melanoma 108% | UACC-62 melanoma 108% | LOX IMVI melanoma 98.4% | SK-MEL-28 melanoma 118%

Cc1c(O)nc(N)[nH]c1=O
inactive: HCT-15 colon 106% | HT29 colon 106% | SNB-75 CNS 102% | SNB-19 CNS 108% | U251 CNS 100% | PC-3 prostate 101% | SK-MEL-5 melanoma 113% | UACC-62 melanoma 100% | LOX IMVI melanoma 99.4% | SK-MEL-28 melanoma 110%

CN(C)C(=N)N=C(N)N
inactive: HCT-15 colon 83.1% and 121% | HT29 colon 98.6% and 113% | SNB-75 CNS 101% and 114% | SNB-19 CNS 106% and 108% | U251 CNS 81.1% and 118% | PC-3 prostate 104% | SK-MEL-5 melanoma 103% and 131% | UACC-62 melanoma 99.7% and 120% | LOX IMVI melanoma 87% and 110% | SK-MEL-28 melanoma 116% and 106%

CCNC1=CC(=O)c2ncccc2C1=O
inactive: HCT-15 colon 10.8% | SNB-19 CNS 19.6% | U251 CNS 30.7% | PC-3 prostate 44.7%
active: HT29 colon 8.49% | SNB-75 CNS -91% | SK-MEL-5 melanoma -98.3% | UACC-62 melanoma -95.3% | LOX IMVI melanoma -35.3% | SK-MEL-28 melanoma -37%

O=C1c2ccccc2C(c2ccccc2)C1c1ccccc1 (stereo not given)
inactive: HCT-15 colon 71.8% | HT29 colon 98.9% | SNB-75 CNS 63.5% | SNB-19 CNS 91.9% | U251 CNS 101% | PC-3 prostate 80.7% | SK-MEL-5 melanoma 87.5% | UACC-62 melanoma 67.8% | LOX IMVI melanoma 88.5% | SK-MEL-28 melanoma 111%

O=C1Cc2ccccc2C(=O)N1
inactive: HCT-15 colon 99.2% | HT29 colon 88.9% | SNB-75 CNS 96.1% | SNB-19 CNS 106% | U251 CNS 86.1% | PC-3 prostate 95.2% | SK-MEL-5 melanoma 106% | UACC-62 melanoma 92.2% | LOX IMVI melanoma 42.1% | SK-MEL-28 melanoma 106%

CC(=O)/C(N=Nc1ccc(S(=O)(=O)c2ccc(N=N/C(C(C)=O)=C(/C)O)cc2)cc1)=C(\C)O
inactive: HCT-15 colon 106% | HT29 colon 102% | SNB-75 CNS 97.7% | SNB-19 CNS 114% | U251 CNS 101% | PC-3 prostate 92.1% | SK-MEL-5 melanoma 108% | UACC-62 melanoma 114% | LOX IMVI melanoma 99.1% | SK-MEL-28 melanoma 113%

Clc1ccc2c(c1)N(C1CCCN(Cc3ccccc3)C1)c1ccccc1S2 (stereo not given)
inactive: HCT-15 colon 26.6% | HT29 colon 76.7% | SNB-75 CNS 27.6% | SNB-19 CNS 41.6% | U251 CNS 17.4% | PC-3 prostate 45% | SK-MEL-5 melanoma 23.3% | UACC-62 melanoma 44% | LOX IMVI melanoma 57% | SK-MEL-28 melanoma 56.9%

COc1ccc(CCO)cc1
inactive: HCT-15 colon 102% | HT29 colon 94.3% | SNB-75 CNS 101% | SNB-19 CNS 100% | U251 CNS 95.5% | PC-3 prostate 91.9% | SK-MEL-5 melanoma 100% | UACC-62 melanoma 98.5% | LOX IMVI melanoma 99.5% | SK-MEL-28 melanoma 111%

CCOC(=N)c1ccc(C(=N)OCC)cc1
inactive: HCT-15 colon 96.4% | HT29 colon 101% | SNB-75 CNS 103% | SNB-19 CNS 91.4% | U251 CNS 102% | PC-3 prostate 103% | SK-MEL-5 melanoma 95.7% | UACC-62 melanoma 96.8% | LOX IMVI melanoma 98.1% | SK-MEL-28 melanoma 101%

O=C(O)Cc1cc(=O)[nH]n(-c2ccccc2)c1=O
inactive: HCT-15 colon 107% | HT29 colon 103% | SNB-75 CNS 91.3% | SNB-19 CNS 119% | U251 CNS 99.9% | PC-3 prostate 94% | SK-MEL-5 melanoma 107% | UACC-62 melanoma 101% | LOX IMVI melanoma 100% | SK-MEL-28 melanoma 110%

CCN(CC)C(CC(=O)c1ccccc1)C(=O)c1ccccc1 (stereo not given)
inactive: HCT-15 colon 64.6% | HT29 colon 95.1% | SNB-75 CNS 114% | SNB-19 CNS 98.4% | U251 CNS 93.7% | PC-3 prostate 101% | SK-MEL-5 melanoma 94.5% | UACC-62 melanoma 99.7% | LOX IMVI melanoma 88.6% | SK-MEL-28 melanoma 118%

CC1CCC(=O)N1c1ccc(N)cc1 (stereo not given)
inactive: HCT-15 colon 108% | HT29 colon 96.6% | SNB-75 CNS 97.4% | SNB-19 CNS 97.8% | U251 CNS 97.3% | PC-3 prostate 94.4% | SK-MEL-5 melanoma 98.9% | UACC-62 melanoma 100% | LOX IMVI melanoma 95.1% | SK-MEL-28 melanoma 107%

CCc1ccc(OC(=O)CCl)cc1
inactive: HCT-15 colon 107% | HT29 colon 107% | SNB-75 CNS 89.7% | SNB-19 CNS 108% | U251 CNS 97% | PC-3 prostate 98.3% | SK-MEL-5 melanoma 105% | UACC-62 melanoma 106% | LOX IMVI melanoma 93.3% | SK-MEL-28 melanoma 98.4%

O=C(O)c1cc(=O)[nH]c(=O)[nH]1
inactive: HCT-15 colon 102% and 97.9% | HT29 colon 93.3% and 110% | SNB-75 CNS 102% and 86.4% | SNB-19 CNS 111% and 104% | U251 CNS 105% and 95.8% | PC-3 prostate 91.4% and 80.3% | SK-MEL-5 melanoma 82.6% | UACC-62 melanoma 103% and 92.5% | LOX IMVI melanoma 98.8% and 92.3% | SK-MEL-28 melanoma 114% and 93.6%

O=C(c1ccncc1)c1c(Cc2ccccc2)ccc2ccccc12
inactive: HCT-15 colon 91.5% | HT29 colon 84.9% | SNB-75 CNS 90.4% | SNB-19 CNS 96.7% | U251 CNS 88.8% | PC-3 prostate 83% | SK-MEL-5 melanoma 80.1% | UACC-62 melanoma 66.3% | LOX IMVI melanoma 90.8% | SK-MEL-28 melanoma 90.2%
